Hits are enriched below; roughly 0.86% of the tested compounds scored in any of these assays.
CDC25B-CDK2 inh – human CDC25B-CDK2/CyclinA binding inhibition | P30305+P24941 | 94,000 tested, 0.72% active | HTRF CDC25B-CDK2/CyclinA binding, anti-His/anti-Flag; stronger effect = higher value | AID 1259370 | z-score (concentration not given with the values); in the data active means z-score above about 3.2
TAR Tat displ – HIV-1 TAR-Tat binding disruption | HIV-1 TAR RNA, Tat peptide displacement FRET; stronger effect = higher value | z-score (no concentration beside the values) | 100,000 tested, 0.6% active; active means z-score of 3 or more in at least 2 runs
* = called active by the depositor; nt = not tested or not shown.

SMILES	CDC25B-CDK2 inh	TAR Tat displ
Cc1ccc(CS(=O)(=O)c2ncc(Cl)c(C(=O)Nc3nnc(C(C)C)s3)n2)cc1	5.5*	0.97
Cc1ccc(-c2c(N3CCCCC3C)c(=O)c2=O)cc1C (configuration not stated)	nt	1.4
COCCNc1cc(N2CCN(C(=O)c3ccco3)CC2)c2noc3c2c1C(=O)c1ccccc1-3	0.55	2.8
CCc1ccc(S(=O)(=O)NCCc2sc(-c3ccc(Cl)cc3)nc2C)cc1	nt	1.1
O=C(O)c1ccc2c(c1)C1C=CCC1C(c1cccc(F)c1)N2 (configuration not stated)	0.43	9.3*
CCc1ccccc1-n1nnc(-c2nc(-c3ccc4c(c3)OCO4)no2)c1N	nt	0.43
C#CCN1C(=O)C(O)(CC(=O)c2ccc(OC)cc2OC)c2ccccc21 (configuration not stated)	-1.9	-1.3
CC(C)c1ccc(NC(=O)CSc2nc(-c3ccco3)nc3cc(=O)[nH]n23)cc1	nt	0.64
CCOc1ccc(C2CC(=O)N3CN(Cc4cccnc4)CSC3=C2C#N)cc1 (configuration not stated)	6.8*	-2.2
O=C(O)CCc1nc2ccc(C(=O)O)cc2[nH]1	0.54	0.63
O=C(Cn1sc2ccccc2c1=O)NCc1cccc(Br)c1	-1.8	2.7
CCc1ccccc1N1CSC2=C(C#N)C(c3cccc(F)c3)CC(=O)N2C1 (configuration not stated)	6.3*	-1.2
CCOC(=O)Cc1cc(=O)n2[nH]c(-c3ccco3)nc2n1	13*	1.8
C(#Cc1ccccc1)CNCCSc1nnnn1-c1ccccc1	-0.11	1.1
O=C(Nc1ccc2oc(-c3cccc(F)c3)nc2c1)c1ccc([N+](=O)[O-])o1	2.5	22*
CCN1CCN(C(=O)Nc2cn(CC(C)C)c(=O)c3ccccc23)CC1	nt	2
O=C1C(NC2CCCCC2)=C(N2CCCCC2)C(=O)c2ccccc21	5*	nt
Cc1ccc(S(=O)(=O)n2nc(-c3ccco3)nc2NCc2ccc(Br)cc2)cc1	-0.97	3.1
COC(=O)C1=C(C(=O)OC)SC(=C2C(=S)C(C)(C)Nc3ccc(C)cc32)S1	18*	1.6
O=C(CCS(=O)(=O)c1ccc2c(c1)CCN2C(=O)C1CC1)Nc1cccc(Cl)c1	nt	1.1
O=C(O)c1ccccc1C(=O)Nc1ccc2c(c1)C(=O)c1ccccc1C2=O	7.8*	nt
CCN(CC)c1ccc(NS(=O)(=O)c2cc3[nH]c(=O)c(=O)[nH]c3cc2C)c(C)c1	nt	14*
COc1cccc(Nc2cc(N3CCN(C)CC3)c3noc4c3c2C(=O)c2ccccc2-4)c1	11*	0.5
Cc1ccc(CNc2ccc3c(c2)nc(C)n3C)cc1	-1.8	1.1
CCOC(CN(c1ccc(F)cc1)S(=O)(=O)c1cc(Cl)cc(Cl)c1)OCC	-0.52	nt
SMILES	CDC25B-CDK2 inh	TAR Tat displ
Cc1ccc2c(=O)c(C(=O)O)c[nH]c2n1	1.5	20*
CCn1cc(C(=O)N2CCc3ccccc3C2)c(=O)c2cc(S(=O)(=O)N3CCC(C)CC3)ccc21	15*	0.58
Cc1c(C(=O)O)sc2ncnc(NC3CC3)c12	nt	0.22
CN(C)CC#Cc1ccc(-c2ccn(S(=O)(=O)c3ccc(Cl)cc3)n2)s1	-1.1	nt
CCOc1ccc(C2c3c(oc4ccc(C)cc4c3=O)C(=O)N2c2nc(C)c(C)s2)cc1OC (configuration not stated)	-0.28	-0.72
O=C(Nc1nn2c(-c3ccco3)nnc2s1)c1ccco1	-1.1	22*
Nc1ccc(N2CCn3c(nc4ccccc43)C2)cc1	13*	-1.7
O=C(CN1C(=O)c2ccc([N+](=O)[O-])cc2C1=O)Nc1ccc2ccccc2c1	6.7*	nt
CN(C)c1ccc(C(O)C(=O)c2cccs2)cc1 (configuration not stated)	0.08	0.09
Cc1nnc(SCC(=O)Nc2ncc3c(n2)CC(c2ccco2)CC3=O)s1 (configuration not stated)	4.2	-1.4
COc1cccc2c1Oc1ncccc1N(C(=O)CCC(=O)O)C2	1.8	0.06
NS(=O)(=O)c1ccc(Nc2cc(-c3ccco3)cs2)cc1	17*	nt
O=C1CC(c2cccc(Oc3ccccc3)c2)C2=C(CC(c3ccc(F)cc3)CC2=O)N1 (configuration not stated)	-1.3	3.1
Cc1ccc(S(=O)(=O)Nc2cc(Cl)c(O)c3ncccc23)cc1	14*	1.5
Cn1c(=O)sc2cc(S(=O)(=O)N3CCn4c3nc3ccccc34)ccc21	nt	0.51
CS(=O)(=O)Nc1nc2ccc(NC(=O)Cc3cccs3)cc2s1	nt	16*
CC(C)c1ccc(C2C3=C(CCCC3=O)Nc3c2c(=O)n(C)c(=O)n3C)cc1 (configuration not stated)	-3.6	0.34
Cc1cc(O)c2c(c1)Cc1cccc(O)c1C2=O	nt	7.7*
c1ccc(CN2CCn3c(nc4ccccc43)C2)cc1	-1.8	0.68
Cc1[nH]c(C)c(S(=O)(=O)N2CCC(C(=O)Nc3nccs3)CC2)c1C(=O)N1CCCCC1	nt	-0.44
O=C(c1cc(-c2ccco2)on1)N1CCCC1c1cccc(F)c1 (configuration not stated)	-2.5	-2.7
CC(C)c1ccc(CNCCCSc2nnnn2C)cc1	-1.3	2.3
CCn1c(=O)oc2ccc(C(=O)O)cc21	nt	2.8
N#CNC(=Nc1ccccc1C(F)(F)F)N1CCCC1	-2.6	nt
CSc1cccc(NC(=O)C2CC3CSCN3C23C(=O)N(C)c2ccccc23)c1 (configuration not stated)	nt	1.1
SMILES	CDC25B-CDK2 inh	TAR Tat displ
COc1ccc(-c2noc(CN3CCCCC3)n2)cc1OC	-0.8	2
COCCNC(=O)Nc1ccc2snnc2c1	7.8*	1.8
CCOC(=O)C12C(=O)OC(C)(C)C1C2(CC)C(=O)c1ccccc1 (configuration not stated)	0.9	nt
Cc1ccc(C2CC(=O)N3CN(c4ccc(CCO)cc4)CSC3=C2C#N)cc1 (configuration not stated)	7.1*	-0.54
O=C1CCC(=O)N1SC1=C(C(F)(F)F)C(F)(F)C(F)(F)C1(F)F	-1.7	nt
COc1ccc(Nc2ncnc3sc(C(=O)O)c(C)c23)c(OC)c1	nt	2.3
CN=c1scc(C)n1/N=C/c1c(Cl)cccc1Cl	-0.05	nt
N#CC1=C2SCN(Cc3ccccc3)CN2C(=O)CC1c1cccc(F)c1 (configuration not stated)	4.9*	1.1
O=S1(=O)CC2C(C1)N(c1ccccc1)C(=S)N2c1ccccc1 (configuration not stated)	-0.99	nt
COc1cccc(-c2cc3nc(-c4ccccc4)cc(=O)n3[nH]2)c1	-1.3	nt
COc1cc(OC)c(NC(=O)CN2N=NC3C(=O)N(c4ccc(F)cc4)C(=O)C32)cc1Cl (configuration not stated)	nt	0.16
CC(Sc1nc2c(c(=O)[nH]1)CCCC2)C(=O)Nc1ccc(F)cc1 (configuration not stated)	-1.1	0.31
CCN(CC)c1ccc(NS(=O)(=O)c2ccc(-c3ccc(=O)[nH]n3)o2)c(C)c1	nt	-3.3
c1cncc(C2=Nc3ccccc3NC(c3ccncc3)=N2)c1	-2.1	-1
N#Cc1cnc(Sc2nnc(-c3ccncc3)n2-c2ccccc2)nc1N	-1.1	nt
O=C(Oc1cc(OC(=O)c2ccccc2)c2c(c1)O[C@H](c1ccc(OC(=O)c3ccccc3)c(OC(=O)c3ccccc3)c1)[C@@H](OC(=O)c1ccccc1)C2)c1ccccc1	nt	-0.12
COc1ccccc1/C=C/c1nn2c(Cc3ccccc3)nnc2s1	0.3	2.5
